Holding throughout (details): Compound concentration 20.0 uM
Experiment [1] addresses Tyrosine-protein kinase ABL1 (Homo sapiens) (UniProt P00519).
For experiment [2], the target named is Bromodomain-containing protein 4 (Homo sapiens) (UniProt O60885).
Experiment [3] has as its target Cyclin-dependent kinase 2 (Homo sapiens) (UniProt P24941).
The target in experiment [4] is Casein kinase I isoform delta (Homo sapiens) (UniProt P48730).
Experiment [5] addresses Glycogen synthase kinase-3 beta (Homo sapiens) (UniProt P49841).
Experiment [6] concerns the target Mitogen-activated protein kinase 1 (Homo sapiens) (UniProt P28482).
Experiment [7] addresses T1, Aurora kinase A (Homo sapiens) (UniProt O14965).
T1 sequence (whole entry): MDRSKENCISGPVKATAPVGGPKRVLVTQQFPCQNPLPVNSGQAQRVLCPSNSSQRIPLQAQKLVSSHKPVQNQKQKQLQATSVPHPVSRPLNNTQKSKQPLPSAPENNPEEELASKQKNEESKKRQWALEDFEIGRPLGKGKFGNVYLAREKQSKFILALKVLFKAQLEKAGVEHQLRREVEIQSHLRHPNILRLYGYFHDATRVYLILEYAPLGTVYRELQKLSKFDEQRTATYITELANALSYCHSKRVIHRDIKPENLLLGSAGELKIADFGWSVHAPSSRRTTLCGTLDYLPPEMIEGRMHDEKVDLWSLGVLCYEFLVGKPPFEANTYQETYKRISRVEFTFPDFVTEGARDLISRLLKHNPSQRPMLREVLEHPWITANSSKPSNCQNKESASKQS

Experiment [8] has as its target T2, Transcription intermediary factor 1-alpha (Homo sapiens) (UniProt O15164).
T2 sequence (whole entry): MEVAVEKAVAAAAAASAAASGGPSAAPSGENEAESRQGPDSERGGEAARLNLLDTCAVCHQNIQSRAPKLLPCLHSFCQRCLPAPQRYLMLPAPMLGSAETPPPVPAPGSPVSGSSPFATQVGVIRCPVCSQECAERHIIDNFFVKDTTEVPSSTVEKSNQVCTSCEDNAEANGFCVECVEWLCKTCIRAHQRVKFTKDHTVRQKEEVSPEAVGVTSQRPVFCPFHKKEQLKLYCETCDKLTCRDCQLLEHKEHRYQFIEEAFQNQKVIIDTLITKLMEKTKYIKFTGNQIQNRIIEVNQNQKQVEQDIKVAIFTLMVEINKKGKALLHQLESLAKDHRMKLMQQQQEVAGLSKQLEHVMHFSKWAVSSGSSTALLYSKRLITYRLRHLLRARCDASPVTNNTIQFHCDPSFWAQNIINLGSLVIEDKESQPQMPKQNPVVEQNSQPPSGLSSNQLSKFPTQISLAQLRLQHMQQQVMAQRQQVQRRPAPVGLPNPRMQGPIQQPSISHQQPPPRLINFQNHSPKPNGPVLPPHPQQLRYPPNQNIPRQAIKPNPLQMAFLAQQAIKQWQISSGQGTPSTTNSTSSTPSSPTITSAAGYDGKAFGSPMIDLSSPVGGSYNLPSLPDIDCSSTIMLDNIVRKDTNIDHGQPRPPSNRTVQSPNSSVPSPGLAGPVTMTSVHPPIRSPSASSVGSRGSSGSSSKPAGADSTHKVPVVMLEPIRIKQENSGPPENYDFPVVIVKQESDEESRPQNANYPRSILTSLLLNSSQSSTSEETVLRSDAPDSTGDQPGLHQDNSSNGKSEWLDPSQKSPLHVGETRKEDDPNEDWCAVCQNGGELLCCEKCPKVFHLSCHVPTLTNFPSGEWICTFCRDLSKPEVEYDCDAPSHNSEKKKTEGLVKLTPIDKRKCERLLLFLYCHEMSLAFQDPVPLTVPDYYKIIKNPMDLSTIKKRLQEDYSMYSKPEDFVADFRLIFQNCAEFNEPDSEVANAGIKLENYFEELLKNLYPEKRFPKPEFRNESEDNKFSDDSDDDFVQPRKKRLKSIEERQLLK

Here are results for eleven molecules from ChEMBL document CHEMBL5724796, “Tm Shift (DSF) assay results for EUbOPEN Chemogenomics Library” (2024).

Residues, ends and D or L forms follow the SMILES beside them. *: point of attachment. Boc = CC(C)(C)OC(=O)*; CH2Cl = ClC*

Chain of Glycogen synthase kinase-3 beta (Homo sapiens) (P49841 whole entry, looked up): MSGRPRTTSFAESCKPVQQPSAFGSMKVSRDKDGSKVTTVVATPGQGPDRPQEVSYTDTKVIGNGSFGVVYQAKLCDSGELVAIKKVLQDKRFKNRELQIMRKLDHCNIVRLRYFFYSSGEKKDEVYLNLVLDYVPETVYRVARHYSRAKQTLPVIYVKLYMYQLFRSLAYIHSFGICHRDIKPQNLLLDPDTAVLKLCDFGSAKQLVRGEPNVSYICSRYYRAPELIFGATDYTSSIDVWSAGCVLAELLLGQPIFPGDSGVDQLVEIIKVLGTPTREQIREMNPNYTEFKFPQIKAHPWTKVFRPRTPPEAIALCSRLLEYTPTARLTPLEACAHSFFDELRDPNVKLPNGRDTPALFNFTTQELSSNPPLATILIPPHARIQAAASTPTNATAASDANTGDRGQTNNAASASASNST
Chain of Tyrosine-protein kinase ABL1 (Homo sapiens) (P00519 whole entry): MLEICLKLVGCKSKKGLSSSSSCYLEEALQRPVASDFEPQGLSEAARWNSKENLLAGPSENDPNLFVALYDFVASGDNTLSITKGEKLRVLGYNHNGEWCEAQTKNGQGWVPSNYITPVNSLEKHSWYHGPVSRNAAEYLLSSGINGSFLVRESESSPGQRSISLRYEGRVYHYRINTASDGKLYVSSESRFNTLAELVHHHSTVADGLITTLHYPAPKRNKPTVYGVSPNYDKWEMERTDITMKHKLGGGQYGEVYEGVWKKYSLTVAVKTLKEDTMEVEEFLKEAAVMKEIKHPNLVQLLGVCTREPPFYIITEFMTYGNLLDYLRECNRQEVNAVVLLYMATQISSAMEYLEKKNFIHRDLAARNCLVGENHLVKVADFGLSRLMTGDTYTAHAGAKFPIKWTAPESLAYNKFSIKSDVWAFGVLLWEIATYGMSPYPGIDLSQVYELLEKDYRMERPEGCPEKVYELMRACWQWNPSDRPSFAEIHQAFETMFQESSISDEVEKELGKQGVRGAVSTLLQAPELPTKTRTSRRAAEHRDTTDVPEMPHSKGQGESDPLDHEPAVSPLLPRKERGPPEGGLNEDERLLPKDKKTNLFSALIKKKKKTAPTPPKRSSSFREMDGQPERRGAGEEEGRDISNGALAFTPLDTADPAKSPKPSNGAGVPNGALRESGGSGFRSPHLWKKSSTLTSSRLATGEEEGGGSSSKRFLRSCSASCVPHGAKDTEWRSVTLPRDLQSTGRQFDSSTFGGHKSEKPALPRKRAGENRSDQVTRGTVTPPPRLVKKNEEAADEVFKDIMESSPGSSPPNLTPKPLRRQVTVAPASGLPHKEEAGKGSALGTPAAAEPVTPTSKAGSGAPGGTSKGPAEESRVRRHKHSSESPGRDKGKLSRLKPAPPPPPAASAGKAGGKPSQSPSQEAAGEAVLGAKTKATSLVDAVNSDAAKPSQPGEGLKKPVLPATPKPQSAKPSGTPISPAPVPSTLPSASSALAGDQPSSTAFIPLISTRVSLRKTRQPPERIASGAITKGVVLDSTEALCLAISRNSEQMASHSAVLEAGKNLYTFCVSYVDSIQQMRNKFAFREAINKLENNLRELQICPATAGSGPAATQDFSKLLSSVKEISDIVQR
Chain of Casein kinase I isoform delta (Homo sapiens) (P48730 whole entry, looked up, canonical isoform): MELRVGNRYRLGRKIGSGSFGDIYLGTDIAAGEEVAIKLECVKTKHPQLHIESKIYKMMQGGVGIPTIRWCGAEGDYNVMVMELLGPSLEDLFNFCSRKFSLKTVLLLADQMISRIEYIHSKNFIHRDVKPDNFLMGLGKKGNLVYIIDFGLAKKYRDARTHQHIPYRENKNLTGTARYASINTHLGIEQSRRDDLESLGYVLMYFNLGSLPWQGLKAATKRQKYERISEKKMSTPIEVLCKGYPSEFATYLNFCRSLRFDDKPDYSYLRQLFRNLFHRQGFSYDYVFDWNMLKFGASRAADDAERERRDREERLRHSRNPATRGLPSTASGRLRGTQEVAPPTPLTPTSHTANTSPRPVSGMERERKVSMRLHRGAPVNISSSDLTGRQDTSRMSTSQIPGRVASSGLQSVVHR
Chain of Mitogen-activated protein kinase 1 (Homo sapiens) (P28482 whole entry): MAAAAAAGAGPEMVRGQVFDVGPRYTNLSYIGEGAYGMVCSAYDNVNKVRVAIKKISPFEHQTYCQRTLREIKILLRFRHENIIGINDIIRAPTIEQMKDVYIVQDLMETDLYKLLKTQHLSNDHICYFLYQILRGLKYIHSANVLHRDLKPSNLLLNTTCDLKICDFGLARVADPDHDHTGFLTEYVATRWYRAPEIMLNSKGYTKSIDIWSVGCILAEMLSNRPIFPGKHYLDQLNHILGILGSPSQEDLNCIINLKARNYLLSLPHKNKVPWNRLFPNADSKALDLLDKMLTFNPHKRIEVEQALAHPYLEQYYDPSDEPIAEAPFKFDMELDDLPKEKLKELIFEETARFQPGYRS

Consider `N#Cc1cc2cc(CN3CCC(Nc4ncnc5sc(CC(F)(F)F)cc45)CC3)ccc2[nH]1`, for which the shift in melting temperature (ΔTm) was 0.42 °C in experiment [1]; 1.04 °C in experiment [2]; 0.06 °C in experiment [3]; 1.89 °C in experiment [4]; -0.5 °C in experiment [5]; 0.61 °C in experiment [6]. Also, the ΔTm was -0.57 °C in experiment [7] and 1.28 °C in experiment [8].
Turning to `CC(=O)N[C@@H](CC(C)C)C(=O)N[C@@H](CCC(=O)O)C(=O)N[C@@H](Cc1cnc[nH]1)C(=O)N[C@@H](CC(=O)O)C(=O)CCl` (Ac-LEHD-CH2Cl), the ΔTm in experiment [1] was 0.46 °C; in experiment [2] it was -2.67 °C; in experiment [3], -0.58 °C; in experiment [4] it was 0.2 °C; in experiment [5] it was 0.91 °C; in experiment [6], 0.29 °C. Further, the ΔTm in experiment [7] is -1.15 °C; in experiment [8], -1.2 °C.
With `CC(C)[C@H](NC(=O)[C@H](CCC(=O)O)NC(=O)[C@H](C)NC(=O)OC(C)(C)C)C(=O)N[C@H](C=O)CC(=O)O` (Boc-AEVD-aldehyde), the ΔTm is 0.28 °C in experiment [1]; -2.26 °C in experiment [2]; -0.28 °C in experiment [3]; -0.09 °C in experiment [4]; -1.03 °C in experiment [5]; -0.49 °C in experiment [6]. The ΔTm in experiment [7] was -1.35 °C; in experiment [8] it was -0.84 °C.
For `CN(CCCCCCNc1ccnc2cc(Cl)ccc12)CCCCCCNc1ccnc2cc(Cl)ccc12`, the ΔTm is -1.1 °C in experiment [1]; 2.96 °C in experiment [2]; 0.27 °C in experiment [3]; -0.85 °C in experiment [4]; -0.7 °C in experiment [5]; -0.51 °C in experiment [6]. Besides, the ΔTm in experiment [7] is -1.69 °C; in experiment [8] it was 0.54 °C.
Regarding `Cc1cc(C(=O)CN2CCC(O)CC2)c(C)n1-c1ccc(C#N)cc1`, the ΔTm in experiment [1] is 0.11 °C; in experiment [2] it was -2.81 °C; in experiment [3], -0.05 °C; in experiment [4], -0.34 °C; in experiment [5], -0.73 °C; in experiment [6] it was 0.01 °C. Further, the ΔTm in experiment [7] was -2.48 °C; in experiment [8], -1.8 °C.
On to `CC(C)NCC(O)COC(Cn1c2ccccc2c2ccccc21)Cn1c2ccccc2c2ccccc21` (stereo not drawn), for which the ΔTm in experiment [1] was 0.25 °C; in experiment [2], 0 °C; in experiment [3], -0.87 °C; in experiment [4] it was -0.3 °C; in experiment [5], -5.02 °C; in experiment [6], -15 °C. The values for the shift in melting temperature (ΔTm) in experiment [7] and in experiment [8] were -0.78 °C and -3.49 °C, respectively.
Take `CN1CCN2c3c(cccc31)[C@@H]1CN(CCCC(=O)c3ccc(F)cc3)CC[C@@H]12`: the ΔTm in experiment [1] was -0.01 °C; in experiment [2] it was -0.67 °C; in experiment [3] it was -0.01 °C; in experiment [4], -0.14 °C; in experiment [5], -0.53 °C; in experiment [6], 0.07 °C. The thermal shift (ΔTm) in experiment [7] was -0.26 °C; in experiment [8] it was 0.32 °C.
Regarding `N#Cc1cc(F)cc(Oc2ccc3c(c2C(F)F)[C@@H](O)C(F)(F)S3(=O)=O)c1`, the ΔTm was 0.45 °C in experiment [1]; -2.84 °C in experiment [2]; -0.03 °C in experiment [3]; -0.34 °C in experiment [4]; 0.02 °C in experiment [5]; 0.16 °C in experiment [6]. The values for the ΔTm in experiment [7] and in experiment [8] were -2.42 °C and -0.94 °C, respectively.
Take `CC(=O)OCCN1C(=O)c2c(C)nc3ccc(S(=O)(=O)N4CCOCC4)cc3c2C1=O`: the ΔTm in experiment [1] was -0.43 °C; in experiment [2], -1.49 °C; in experiment [3], -0.16 °C; in experiment [4], 0.13 °C; in experiment [5], -0.73 °C; in experiment [6] it was -0.31 °C. Also, the ΔTm in experiment [7] was -1.13 °C; in experiment [8], -1.22 °C.
As to `O=C(CNC(=O)[C@H](COP(=O)(O)O)NC(=O)CCc1c[nH]c2ccccc12)NCCCCc1ccccc1`, the ΔTm was 0.34 °C in experiment [1]; -3.51 °C in experiment [2]; 0.72 °C in experiment [3]; -0.09 °C in experiment [4]; -0.2 °C in experiment [5]; 0.17 °C in experiment [6]. Further, the ΔTm was -1.56 °C in experiment [7] and 0.45 °C in experiment [8].
Take `N[C@@H](CCCCB(O)O)C(=O)O`: the ΔTm in experiment [1] is 0.06 °C; in experiment [2], 1.28 °C; in experiment [3] it was 0.26 °C; in experiment [4], -0.26 °C; in experiment [5] it was -0.55 °C; in experiment [6] it was 0.18 °C. Further, the ΔTm in experiment [7] was -0.4 °C; in experiment [8], -0.41 °C.
